Results taken from PubChem BioAssay (NCATS).
Inconclusive results are not listed. Calls of active or inactive are those of the source. The call rests on the fitted dose curve; in most records, active means well fitted curve in the direction sought with a large enough effect; inconclusive means small, poorly fitted or top-dose-only effect, or another doubt; inactive means no such curve, though single readings can be large; an effect the other way counts as inactive or inconclusive.

How the values were obtained:
[1] = Cell Viability - LYMP1-002 - Assay at 16 hr (AID 948)
Method in brief: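 In this qHTS, lymphoblastoid LYMP1-002 cells (human) receive compounds for 16 hr at 37 C. Viability is taken from CellTiter-Glo ATP luminescence, and AC50 derives from standard Hill fits.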

[2] = MultiTox-Fluor Cytotoxicity Assay - LYMP1-002 - Live Cells (AID 955);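 further: cells exposed to compound for 16 hours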
Method in brief: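 Read-out is live-cell protease activity (cell-permeant GF-AFC substrate, fluorescence Ex/Em=405/510), where a decrease indicates acute toxicity. Human lymphoblastoid cells were treated 16 hours at 37 C in a concentration series, and AC50 values came from standard Hill modelling.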

[3] = MultiTox-Fluor Cytotoxicity Assay - LYMP1-002 - Dead Cells (AID 960);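 further: cells exposed to compound for 16 h at 37 °C; nearly all actives have a fitted effect of over 60% in size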
Method in brief: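 LYMP1-002 cells 2500/well; 5 hr 37 C pre-incubation; compound 16 hr 37 C; MultiTox-Fluor reagent 60 min RT; dead-cell fluor Ex/Em 485/520. Norm. to DMSO (0%) vs 15 uM tetraoctylammonium bromide (100%); Hill AC50.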

[4] = MultiTox-Fluor Cytotoxicity Assay - LYMP1-003 - Dead Cells (AID 961);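 further: cells exposed to compound for 16 h at 37 °C; nearly all actives have a fitted effect of over 70% in size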
Method in brief: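 Acute toxicity is scored as increased dead-cell protease activity in human lymphoblastoid LYMP1-003 cells after 16 h compound exposure in complete culture medium. Activity is normalized to DMSO basal and 15 uM tetraoctylammonium bromide as full response.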

[5] = MultiTox-Fluor Cytotoxicity Assay - LYMP1-003 - Live Cells (AID 962);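 further: cells exposed to compound for 16 hours at 37 °C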; further: potency means the concentration at half of the fitted maximal effect
Method in brief: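 qHTS, 1536-well; 2500 cells/well LYMP1-003; 5 hr 37 C settle; cpd 16 hr 37 C; MultiTox-Fluor reagent 60 min RT; live-cell protease fluor. 405/510; Hill-fit AC50; tetraoctylammonium bromide pos. ctrl.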

[6] = Cell Viability - LYMP1-003 - Assay at 24 hr (AID 963); further: potency means the concentration at half of the fitted maximal effect
Method in brief: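 Cells seeded at 2500/well, 5 hr at 37 C; compounds added; 24 hr at 37 C; CellTiter-Glo added, 30 min room temperature; luminescence read. Decrease in ATP taken as cytotoxicity, AC50 from Hill modelling.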

[7] = Cell Viability - LYMP1-003 - Assay at 40 hr (AID 964); further: nearly all actives have a fitted effect of over 60% in size; further: potency means the concentration at half of the fitted maximal effect
Method in brief: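 Cells were seeded at 2500 per well and incubated 5 hr at 37 C. Compounds were added across a concentration series and left 40 hr at 37 C. CellTiter-Glo was added for 30 min at room temperature before luminescence reading.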

[8] = Cell Viability - LYMP2-003 (AID 965);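 further: cells exposed to compounds for 24 h before reading; nearly all actives have a fitted effect of over 50% in size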; further: potency means the concentration at half of the fitted maximal effect
Method in brief: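 qHTS, human lymphoblastoid line, 2500 cells/well, complete medium. 24 h drug, 37 C. ATP-based luminescent readout; Hill-fit AC50.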

[9] = Cell Viability - LYMP2-004 (AID 966); further: nearly all actives have a fitted effect of over 65% in size; further: potency means the concentration at half of the fitted maximal effect
Method in brief: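 Cells seeded 2500/well, rested 5 hr at 37 C, dosed across a concentration series, incubated 24 hr at 37 C, then CellTiter-Glo added for 30 min at room temperature and luminescence read. Hill fitting gave AC50.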

[10] = Cell Viability - LYMP2-009 (AID 968); further: nearly all actives have a fitted effect of over 55% in size; further: potency means the concentration at half of the fitted maximal effect
[11] = Cell Viability - LYMP2-011 (AID 969); further: nearly all actives have a fitted effect of over 60% in size; further: potency means the concentration at half of the fitted maximal effect
Method in brief: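 2500 cells/well, 5 hr 37 C; compound added, 24 hr 37 C; CellTiter-Glo 30 min RT; luminescence. qHTS concentration-response, Hill-equation AC50. Tetraoctylammonium bromide positive control.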

[12] = Cell Viability - LYMP2-013 (AID 970); further: nearly all actives have a fitted effect of over 55% in size; further: potency means the concentration at half of the fitted maximal effect
Method in brief: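 qHTS; 2500 lymphoblastoid cells/well; 5 hr 37 C settle; cpd 24 hr 37 C; CellTiter-Glo, 30 min RT; luminescence. AC50 = Hill fit.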

[13] = Cell Viability - LYMP2-015 (AID 971); further: nearly all actives have a fitted effect of over 55% in size; further: potency means the concentration at half of the fitted maximal effect
Method in brief: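 Luminescent ATP read-out (CellTiter-Glo) served as the viability measure after lymphoblastoid cells were exposed to compounds for 24 hours at 37 C. Concentration-response data were fitted with the Hill equation to give AC50.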

[14] = Cell Viability - LYMP2-017 (AID 972); further: nearly all actives have a fitted effect of over 55% in size; further: potency means the concentration at half of the fitted maximal effect
Method in brief: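 2500 cells/well, 5 h 37 C; cpd 24 h 37 C in complete medium; CellTiter-Glo, 30 min RT; luminescence (ATP). AC50 via Hill fit, qHTS.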

[15] = Cell Viability - LYMP2-019 (AID 973); further: nearly all actives have a fitted effect of over 55% in size; further: potency means the concentration at half of the fitted maximal effect
Method in brief: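 Luminescent ATP read-out (CellTiter-Glo, 30 min room temperature) served as the viability measure after 24 hr treatment of lymphoblastoid cells at 37 C. Concentration-response data were fitted to the Hill equation for AC50.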

[16] = Cell Viability - LYMP2-021 (AID 974); further: potency means the concentration at half of the fitted maximal effect
Method in brief: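 Plate 2500 lymphoblastoid cells per well and incubate 5 hr at 37 C. Add compounds over a concentration range and incubate 24 hr at 37 C. Add CellTiter-Glo, wait 30 min at room temperature, read luminescence.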

[17] = Cell Viability - LYMP2-023 (AID 975); further: nearly all actives have a fitted effect of over 55% in size; further: potency means the concentration at half of the fitted maximal effect
Method in brief: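 2500 cells/well, 5 hr 37 C; cpd 24 hr 37 C; CellTiter-Glo, 30 min RT; luminescence. qHTS conc-response, Hill fit -> AC50. Pos ctrl tetraoctylammonium bromide.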

[18] = MultiTox-Fluor Cytotoxicity Assay - LYMP1-001 - Live Cells (AID 947)
[19] = Cell Viability - LYMP2-005 (AID 967); further: series mostly up to about 92 µM
Method in brief: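 Luciferase-based ATP quantitation served as the viability measure in human lymphoblastoid LYMP2-005 cells exposed to test compounds for 24 h at 37 C in complete culture medium. Potency (AC50) was obtained by fitting concentration-response curves with the Hill equation.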

Measured: Potency

C=CC(=O)OCCCC
not listed: [18] | [19]
inactive: all other assays above

CC1=C(/C=C/C(C)=C/C=C/C(C)=C\C=O)C(C)(C)CCC1
active: [5] 50.1 µM | [6] 63.1 µM | [7] 50.1 µM | [8] 39.8 µM | [9] 31.6 µM | [10] 50.1 µM | [11] 50.1 µM | [12] 50.1 µM | [13] 39.8 µM | [14] 50.1 µM | [15] 50.1 µM | [16] 50.1 µM | [17] 50.1 µM

Cc1ccc(Br)cc1
not listed: [4]
inactive: all other assays above

CCC(C)(C)OC
not listed: [1] | [15]
inactive: all other assays above

Cc1cc(C)cc(N)c1
not listed: [1] | [4] | [18]
inactive: all other assays above

c1ccc2n[nH]nc2c1
not listed: [3] | [16]
inactive: all other assays above

COc1cccc2sc(N)nc12
not listed: [1] | [2] | [3]
inactive: all other assays above

CCCCC=O
not listed: [15] | [18] | [19]
inactive: all other assays above

CNc1ccccc1
not listed: [2] | [4] | [5]
inactive: all other assays above

c1ccc(Oc2ccccc2)cc1
not listed: [3] | [8] | [12] | [15]
inactive: all other assays above

N#CC1(O)CCCCC1
not listed: [8]
inactive: all other assays above

CCCCC(CC)C(=O)O (configuration not stated)
not listed: [1] | [2] | [13]
inactive: all other assays above

Clc1ccccn1
not listed: [1] | [19]
inactive: all other assays above

CCC(C)=O
not listed: [18] | [19]
inactive: all other assays above

Cc1cccc2sc(N)nc12
not listed: [10]
inactive: all other assays above

CC(C)N(C)C
not listed: [8] | [10] | [12] | [19]
inactive: all other assays above

Cc1c(N)cccc1[N+](=O)[O-]
not listed: [18]
inactive: all other assays above

COc1ccc(N)c(OC)c1
not listed: [16] | [18]
inactive: all other assays above

O=C1CCC(=O)O1
inactive: all assays above

Cc1ccccc1C(N)=O
not listed: [1] | [8] | [9] | [19]
inactive: all other assays above

O=[N+]([O-])c1ccc(NCCO)c(OCCO)c1
inactive: all assays above

O=Cc1ccc(C(=O)O)cc1
not listed: [3] | [10]
inactive: all other assays above

CCCCCNCCCCC
not listed: [18]
inactive: all other assays above

CC(=O)C1(C)CC2=C(CCCC2(C)C)CC1C (configuration not stated)
not listed: [5] | [15]
inactive: all other assays above

C[C@@H]1CC2(OC[C@]3(C)O[C@H]23)O[C@H]2C[C@@]3(C)[C@@H]4CC[C@H]5C(C)(C)C(O[C@@H]6OC[C@@H](O)[C@H](O)[C@H]6O)CC[C@@]56C[C@@]46CC[C@]3(C)[C@@H]12 (some centres not stated)
not listed: [12]
inactive: all other assays above

Cc1ccc(C)c([N+](=O)[O-])c1
not listed: [4] | [18]
inactive: all other assays above

CC(C)C=O
not listed: [16] | [18]
inactive: all other assays above

CC(C)=CCl
not listed: [3] | [4]
inactive: all other assays above

S=C([S-])NCCNC(=S)[S-].[Zn+2]
not listed: [16] | [18]
inactive: all other assays above

BrC(Br)C(Br)Br
not listed: [4] | [12] | [13]
inactive: all other assays above

OCCO
not listed: [5] | [13] | [18]
inactive: all other assays above

Nc1ccccc1[N+](=O)[O-]
not listed: [8] | [19]
inactive: all other assays above

CC(=O)c1nccs1
not listed: [2]
inactive: all other assays above

C=CCCCCCCC=C
not listed: [18]
inactive: all other assays above

CCCCCCC=O
not listed: [3] | [18] | [19]
inactive: all other assays above

CCCCCCCN
not listed: [4]
inactive: all other assays above
